High-throughput results deposited in PubChem BioAssay by National Center for Advancing Translational Sciences (NCATS).
TDP1 cell CPT: growth inhibition of DT40 Tdp1-/-;hTDP1 cells with camptothecin (screen for TDP1 inhibitors); chicken DT40 Tdp1-/-;hTDP1 cells + 20 nM CPT, ATP luminescence, 48 h; Potency, µM (highest dose often 46.2 µM), without a hit: at the highest dose activity change, negative = growth inhibition, most hits filed as inhibitors; 12% of 420,000 active; AID 686979; also: nearly all actives have a fitted effect of over 55% in size
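Chicken DT40 Tdp1-/- cells complemented with human TDP1, 400 cells/well, exposed to compounds plus 20 nM camptothecin for at least 48 h at 37 C; viability read as ATP content by CellTiter-Glo luminescence.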
KB-V1 MDR tox: kills drug-selected multidrug resistant KB-V1 cells | 3.4% of 400,000 active | KB-V1 MDR cells viability, CellTiter-Glo, 72 h | Potency, µM (highest dose often 46.1 µM), usual class: cytotoxic; also: nearly all actives have a fitted effect of over 60% in size
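Cytotoxicity via CellTiter-Glo luminescence after 72 h compound exposure at 37 degrees C. Cells: drug-selected KB-V1 line, DMEM phenol-red free plus 10% FBS. Compounds tested at multiple concentrations; normalized data fitted to concentration-effect curves.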
KB-3-1 cytotox: kills parental KB-3-1 adenocarcinoma cells; 1.4% of 400,000 active; KB-3-1 viability, CellTiter-Glo ATP luminescence, 72 h; Potency, µM (series often up to 46.1 µM), actives largely listed as cytotoxic; also: nearly all actives have a fitted effect of over 60% in size
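Screening of KB-3-1 cells (DMEM, 10% FBS, phenol-red free) ran from lowest to highest compound concentration; after 72 h at 37 °C viability was read luminescently and curves fitted.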
HT1080NT lethal: kills 2HG-producing HT-1080-NT fibrosarcoma cells | HT-1080-NT fibrosarcoma viability, CellTiter-Glo ATP luminescence, 48 h | Potency, µM (highest dose often 46.1 µM), without a hit: top-dose activity, negative = less viability, hits mostly cytotoxic | 1.6% of 360,000 active | AID 686970;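 also: NT is the 2HG producing partner of a matched IDH1 knockdown line; 0% = DMSO-treated cells and -100% = media-only wells without cells; nearly all actives have a fitted effect of over 55% in size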
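750 cells/well, RPMI + 5% FBS; 2 h settle, compound pin-transfer, 48 h at 37 degrees C. CellTiter-Glo 10 min RT, luminescence. Normalized to DMSO and media-only wells.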
DT40 TDP1 no CPT: qHTS for Inhibitors of human tyrosyl-DNA phosphodiesterase 1 (TDP1): qHTS in cells in absence of CPT. DT40 Tdp1-/- hTDP1 cells, no CPT, ATP luminescence, 48 h. Potency, µM (top dose mostly 46.2 µM), inactives show at the highest dose activity change, negative = growth inhibition, hits mostly inhibitors. 15% of 420,000 active. AID 686978, 2013; also: nearly all actives have a fitted effect of over 55% in size
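Cells were dispensed at 400 per well, compounds added by pin tool, plates incubated ≥48 hr at 37 °C, then CellTiter-Glo added for 30 min at room temperature before luminescence reading. Line: DT40 Tdp1-/- complemented with hTDP1; camptothecin omitted.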
HT1080 IDH1KD tx: HT-1080 IDH1 knockdown cell toxicity (counter line); Potency, µM (top dose mostly 46.1 µM), for inactives: at the top dose activity, negative = toxicity, actives largely listed as cytotoxic; 2% of 360,000 active; HT-1080 IDH1 knockdown viability, ATP luminescence, 48 h; AID 686971;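 also: 0% = DMSO wells and -100% = cell-free medium wells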
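After a 2 h attachment period, IDH1KD HT-1080 cells took pin-transferred compound for 48 h at 37 °C; ATP-based luminescence after 10 min room-temperature reagent incubation reported viability.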
* marks the source's active call; other numbers are inactive results; i = inactive; ? = inconclusive; nt = no result shown. This is a sample that favours compounds with a hit; in the whole collection about 19% have one here. Calls follow the shape of the dose curve; as a rule, active = well fitted curve in the direction sought with a large enough effect; inconclusive = small, poorly fitted or top-dose-only effect, or another doubt; inactive = no such curve, though single readings can be large; an effect the other way counts as inactive or inconclusive. Unless noted, % is scaled to controls: 0 for no effect and ±100 for the full control effect; potency is read from the fitted curve at half-maximal effect.

SMILES	TDP1 cell CPT	KB-V1 MDR tox	KB-3-1 cytotox	HT1080NT lethal	DT40 TDP1 no CPT	HT1080 IDH1KD tx
COc1ccccc1OCC(=O)N(Cc1nc(-c2ccc(Cl)cc2)no1)C(C)C	?	?	i	0%	16µM*	-2%
Cc1cccc(NC(=O)CSc2nnc3scc(-c4ccccc4)n23)c1	?	i	i	nt	21µM*	nt
O=Cc1ccc2noc(-c3ccc(Cl)cc3)c2c1	?	23µM*	?	-14%	16µM*	-13%
O=c1[nH]cc(S(=O)(=O)Nc2ccc3c(c2)OCO3)c(=O)[nH]1	-1%	i	i	-3%	-16%	-2%
Cc1ccc(NC(=O)c2ccc3c(=O)n4nc(Nc5ccccc5C)sc4nc3c2)cc1C	2.9µM*	i	i	nt	5.8µM*	nt
CCCc1nc2c3ccccc3ccn2c1Cc1ccc(OC)cc1C	18µM*	i	i	-28%	?	?
CC(C)Oc1ccc(CNC(=O)CN2C(=O)CCn3nc(-c4cn(C)c5ccccc45)cc32)cc1	?	i	i	nt	?	nt
CCOc1ccc(C(=O)c2oc3ccccc3c2NC(=O)c2cc(-c3ccc(C)cc3)on2)cc1	-14%	i	i	nt	-1%	nt
O=c1cccc2c1c1cc[nH]c3ccc(=O)n2c31	9.2µM*	?	?	-30%	18µM*	-23%
Cc1ccccc1CC1(CO)CCCN(C(=O)Cc2c(F)ccc(F)c2F)C1 (stereo not drawn)	16µM*	i	i	-13%	?	-3%
O=C(O)c1ccccc1NC(=S)NC(=O)c1sc2ccccc2c1Cl	?	i	i	0%	16µM*	0%
Cc1cc(NCc2ccccn2)n2ncc(-c3ccccc3)c2n1	0.16µM*	?	i	-25%	0.15µM*	?
CSc1cccc(CN2CCCC(CO)(Cc3cccc(Cl)c3)C2)c1 (stereo not drawn)	-5%	i	i	14%	12%	6%
Cc1cc(C)c2nc(N3CCCC(C(=O)N4CCN(c5ncccn5)CC4)C3)sc2c1 (stereo not drawn)	?	10µM*	?	3%	?	4%
O=C(Nc1ccc(Cl)cc1F)c1cc(S(=O)(=O)NCc2ccc3c(c2)OCO3)ccc1F	?	nt	nt	nt	-8%	nt
COc1ccccc1-c1cc2nc(C)c(CCC(=O)NCc3cccc(Cl)c3)c(C)n2n1	?	i	i	nt	18µM*	nt
CCc1nnc(NC(=S)Nc2ccccc2)s1	5.8µM*	i	i	11%	-69%	15%
CNC(=O)C1CCC(=O)N1Cc1ccccc1Cl (stereo not drawn)	-3%	i	i	5%	-2%	5%
C=C1C(=O)OC2C1CCC(C)=C1C(=O)C3OC3(C)C12 (stereo not drawn)	0.058µM*	?	?	?	0.18µM*	16µM*
COc1ccc(-c2coc3c(C(=O)NCc4ccc(F)c(F)c4)cccc23)c(C)c1	?	?	i	13µM*	15µM*	13µM*
CCC(C(=O)N1CCN(S(=O)(=O)c2ccc(F)cc2)CC1)c1ccccc1 (stereo not drawn)	?	i	i	10%	?	-4%
COc1ccc(-c2nc3c(c(SCc4cc(C)ccc4C)n2)Cc2c(CO)cnc(C)c2O3)cc1	-4%	i	i	nt	-2%	nt
CCCCNC(=O)C[C@@H]1C[C@@]2(C(=O)OC)CCCCC=C2N(Cc2ccccc2)C1=O	?	?	i	19%	?	1%
Cc1ccc(NC(=S)N=Nc2c(O)[nH]c3ccccc23)cc1	6.5µM*	?	?	?	7.3µM*	?
